GDH-TPI counter-1 – GDH-TPI coupling enzyme inhibitors, primary screen, artefact control for M. tuberculosis FBA inhibitor project, biochemical, absorbance, full deck | inhibition, % at 4.8 µM | AID 588335, 2011 | GDH-TPI coupled enzyme counterscreen, NADH absorbance | 1.2% of 360,000 active; in the data active = inhibition above about 30%
FBA Mtb inh – Mtb FBA enzyme inhibitors, primary screen, biochemical, fluorescence, strain H37Rv; purified M. tuberculosis FBA, fluorescence read-out; inhibition, % at 1 µM; AID 588726, 2011; 2.3% of 360,000 active; Fructose-bisphosphate aldolase (Mycobacterium tuberculosis (strain ATCC 25618 / H37Rv)), …
Target sequence (P9WQA3 whole entry, looked up): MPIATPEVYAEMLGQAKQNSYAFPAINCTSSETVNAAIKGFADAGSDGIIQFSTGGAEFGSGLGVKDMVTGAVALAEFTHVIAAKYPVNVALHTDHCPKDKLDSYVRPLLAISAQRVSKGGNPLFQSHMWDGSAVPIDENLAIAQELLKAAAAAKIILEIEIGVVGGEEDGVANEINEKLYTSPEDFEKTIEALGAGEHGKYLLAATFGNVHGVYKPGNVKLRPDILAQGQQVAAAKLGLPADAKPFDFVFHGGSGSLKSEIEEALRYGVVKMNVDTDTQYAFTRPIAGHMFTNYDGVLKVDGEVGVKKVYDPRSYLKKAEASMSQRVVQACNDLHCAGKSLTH
RecA splice inh – Mtb RecA intein splicing inhibitors, primary screen, biochemical, fluorescence, HTS; AID 2221, 2009; cell-free RecA intein splicing; 0.75% of 290,000 active; Protein RecA (Mycobacterium tuberculosis (strain ATCC 25618 / H37Rv)), P9WHJ3; inhibition, % (test concentration not listed); in the data active = inhibition above about 30%
BJeLR lethal – MLPCN primary cell-based screen for lethality selective to Ras in HRASV12 cells; 0.17% of 300,000 active; BJeLR (HRASV12) viability, CellTiter-Glo ATP luminescence, 48 h; inhibition, % (no concentration beside the values); AID 1554, 2009; in the data active = inhibition above about 50%
PrPC TRFRET – inhibitors of human cell surface prion protein PrPC, primary screen, cell-based, TR-FRET; TR-FRET read-out; inhibition, % at 13.8 µM; 0.43% of 370,000 active; in the data active = inhibition above about 24%
Mtb FBA inh conf – M. tuberculosis aldolase blockers, biochemical, fluorescence, strain H37Rv, confirmation | shares compounds with FBA Mtb inh | purified M. tuberculosis FBA, fluorescence read-out | inhibition, % at 1 µM | 78% of 5,600 active | AID 651616, 2012
GDH-TPI counter-2 – GDH-TPI coupling enzyme inhibitors, artefact control for M. tuberculosis FBA inhibitor project, biochemical, fluorescence, high throughput; inhibition, % at 1 µM; AID 652141, 2013; shares compounds with FBA Mtb inh; 81% of 5,600 active; GDH-TPI coupled enzyme counterscreen; in the data active = inhibition above about 10%
GDH-TPI dose – GDH-TPI coupling enzyme inhibitors, dose response, artefact control for M. tuberculosis FBA inhibitor project, biochemical, fluorescence, IC50. 79% of 170 active. IC50, µM. AID 652145, 2013. GDH-TPI coupled enzyme assay, artifact counterscreen. shares compounds with FBA Mtb inh; call rule not given here
Numbers stand for hits; i = inactive; nt = not tested or not shown; + = active, no number. Sampled rows, rich in hits. Any-hit rate of the full collection: about 4.2%. Cut-off read from the data, not from the text of the source, unless noted: active = inhibition above about 27%; inactive = the rest.

SMILES	GDH-TPI counter-1	FBA Mtb inh	RecA splice inh	BJeLR lethal	PrPC TRFRET	Mtb FBA inh conf	GDH-TPI counter-2	others
CCOC(=O)COc1ccc2c3c(c(=O)oc2c1)CCCC3	i	32	i	i	i	+	182
CN(C)c1nc(-c2ccccc2)c2cnn(Cc3ccccc3)c2n1	i	44	i	i	i	121	112
COC(=O)Nc1c(-c2ccccc2)nc2ccccn12	i	75	i	i	i	188	140
COC(=O)C1=C(C)N(Cc2ccccc2C(F)(F)F)C(=NCc2cccc(C(F)(F)F)c2)NC1CCc1ccccc1 (stereo not given)	nt	nt	nt	nt	i	nt	nt
O=C(N/N=C/c1cc(Br)c(Br)o1)c1ccc2c(c1)OCCO2	i	i	i	i	i	nt	nt
CCOC(=O)c1c(-c2ccsc2)csc1N	i	i	i	i	i	nt	nt
COc1cc(-c2c(C#N)c(N)nc3c2CCCC3)ccc1O	i	i	i	i	i	nt	nt
Cc1cccc(NC(=S)N(CCCN(C)C)Cc2cc3cc4c(cc3[nH]c2=O)OCO4)c1	i	27.4	i	i	i	i	i
O=C(Nc1ccc(O)c(C(=O)O)c1)Oc1ccccc1	i	73	i	i	i	138	99
CN(C)CCSc1nc(N)c2c3c(sc2n1)CN(C)CC3	i	38	i	i	i	73	62
O=C(NCCO)c1cccc(-c2cccc3nncn23)c1	i	75	nt	nt	i	72	42
COC(=O)Nc1c(-c2ccccc2)nc2ccc(C)cn12	i	65	i	i	i	120	116
O=C(NNC(=S)NC(=O)c1ccccc1[N+](=O)[O-])c1ccccc1[N+](=O)[O-]	i	i	i	i	i	nt	nt
O=S(=O)(c1ccc(Cl)s1)N1CCC(c2cn3ccccc3n2)CC1	nt	nt	nt	nt	i	nt	nt
O=[N+]([O-])c1ccc(Cl)c(-c2ccc(/C=N/c3c(-c4ccco4)nc4ccccn34)o2)c1	i	i	i	i	i	nt	nt
O=C(NC1CCCCN(Cc2cccc(C(F)(F)F)c2)C1=O)C1C2CC3CC(C2)CC1C3 (stereo not given)	nt	nt	nt	nt	i	nt	nt
O=C(c1ccccc1)N1CC[C@H]2[C@H](CCCN2Cc2cc(F)cc(F)c2)C1	nt	nt	nt	nt	i	nt	nt
O=C(COc1ncnc2scc(-c3ccc(Cl)cc3)c12)NCc1ccco1	i	82.6	i	i	i	i	i
CCOCCCN(Cc1ccco1)C(=O)c1cc2c(=O)[nH]c3ccc(C)cc3c2s1	i	32	i	i	i	i	i
CCCc1cc(=O)oc2cc(C)cc(OC(C)C(=O)NCc3ccncc3)c12 (stereo not given)	i	58	i	i	i	+	+
COC(=O)[C@]12C[C@H](CC(=O)N3CCCCC3)C(=O)N(CCc3ccc(OC)c(OC)c3)C1=C[C@H](C(C)(C)C)O[C@@H]2C	nt	nt	nt	nt	i	nt	nt
CC(=O)c1ccc(N2CCN(S(=O)(=O)c3c(C)[nH]c(C)c3C(=O)N3CCCC3)CC2)cc1	i	i	i	i	i	nt	nt
COC(=O)C1CN(C2CCCC2)CCS(=O)(=O)N1Cc1ccccc1 (stereo not given)	nt	nt	nt	nt	i	nt	nt
COc1ccc(-c2cc(C(=O)NCC3CCCO3)c3cc(C(C)C)ccc3n2)cc1 (stereo not given)	i	67	i	i	i	i	i	GDH-TPI dose=1.6
O=C(NN=Cc1ccc(-c2ccccc2)cc1)c1cc(-c2ccc(Cl)cc2)n[nH]1	nt	nt	nt	nt	i	nt	nt
SMILES	GDH-TPI counter-1	FBA Mtb inh	RecA splice inh	BJeLR lethal	PrPC TRFRET	Mtb FBA inh conf	GDH-TPI counter-2	others
CCc1ccccc1Oc1coc2cc(O)ccc2c1=O	i	30.6	i	i	i	110.9	74.7
CCOc1cc(C=NN2CCN(Cc3ccc(C)cc3)CC2)ccc1O	nt	nt	nt	nt	i	nt	nt
CCCCn1c(=NC(=O)c2ccc3c(c2)OCO3)c(C#N)cc2c(=O)n3cccc(C)c3nc21	i	77	nt	nt	i	+	+
CCOc1ccc(-c2cc(C(=O)NCCCn3ccnc3)c3ccccc3n2)cc1	i	33	i	i	i	43	33
C=CCOc1ccc(C2C3=C(CCCC3=O)N(CC(=O)O)C3=C2C(=O)CCC3)cc1OCC	i	i	i	i	i	nt	nt
Cc1ccccc1N=C1NC(=O)CS1	i	i	i	i	i	nt	nt
CSc1nc(NCc2ccccc2)c2c3c(sc2n1)CN(C)CC3	i	72	i	i	i	140	84
CC1Nc2ccccc2C(=O)N1NS(C)(=O)=O (stereo not given)	i	50	nt	i	i	74	61
O=C(c1nc2nc(-c3ccccc3)cc(C(F)(F)F)n2n1)N1CCOCC1	i	i	i	i	i	nt	nt
CCc1nc(Nc2ccncc2)c2oc3ccccc3c2n1	40	57	i	i	i	49	41
CN(CCOc1ccc(Cl)cc1)C(=O)c1cc(-c2ccco2)nc2ccccc12	i	37	i	i	i	174	127
CCCCC(SCC(=O)Nc1ccccc1)C(=O)O (stereo not given)	i	67	i	i	i	186	160
O=C(NC1CCCN(Cc2ccc(Cl)cc2)C1)c1cnc2ccccn2c1=O (stereo not given)	i	55	i	i	i	118	82
N#C/C(=C(/O)CN1CCOCC1)c1nc(-c2ccccc2)cs1	i	i	i	i	i	nt	nt
COCCCNC(=O)Cn1cnc2sc(C)c(S(=O)(=O)N3CCN(c4ncccn4)CC3)c2c1=O	i	27	i	i	i	+	+
COc1ccc2[nH]c3c(=O)n4c(nc3c2c1)SCCC4	i	71	i	i	i	103	88
COC(=O)C1CN(Cc2cn(CCOC(C)=O)nn2)CCS(=O)(=O)N1Cc1ccc(Cl)cc1 (stereo not given)	nt	nt	nt	nt	i	nt	nt
O=C(NCc1cccc2ccccc12)C1CCCN(c2nc3ccccc3o2)C1 (stereo not given)	nt	nt	nt	nt	i	nt	nt
Cc1cc(C(F)(F)F)c2c(=O)[nH]c(=O)n(Cc3ccccc3)c2n1	i	i	i	i	i	nt	nt
CCCCN(C)C(=O)Cn1nc(-c2ccc(Cl)cc2)ccc1=O	i	77	i	i	i	46	41
Cc1cc(N2CCC[C@@H]2C)nc2ccccc12	nt	nt	nt	nt	i	nt	nt
